This excerpt belongs to a sample that is enriched for hits.
LmPK inhibitor = LmPK (Leishmania mexicana) enzyme inhibition; purified LmPK, Kinase-Glo ATP luminescence, 1 h; Potency, µM (highest dose often 57.5 µM), for inactives: at the top dose activity change, negative = inhibition, usual class: inhibitors; 0.37% of 290,000 active; AID 1721; further: potency means the concentration at half of the fitted maximal effect; on the % scale 0 is the no-effect control and ±100 the full control effect
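Screened at intermediate enzyme activity to detect both inhibitors and activators: LmPK at 0.1 nM, with a 0.5 nM enzyme column as activation reference. PEP 0.5 mM, ADP 0.1 mM; ATP detected by luminescence after 1 h.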
Cycloheximide cs = counter-screen hit for Shiga toxin inhibitors, cycloheximide. cell reporter, cycloheximide protein synthesis inhibition counterscreen. max response, %. 12% of 300,000 active. AID 2314; in the data active means max response mostly above about 13%, no sharp cut-off; inactive means mostly below about 14%; further: read at 38.3 µM for the half of the compounds with a filed dose; 0% is about no effect
RE007 growth inh = less growth of the S. pombe RE007 Vpr strain | 0.21% of 360,000 active | S. pombe RE007 Vpr strain, BacTiter-Glo ATP luminescence, 24 h | AID 651644 | Potency, µM (titrated, usually from 92.2 µM), inactives show top-dose activity change, negative = less growth, usual class: inhibitors; active means well fitted falling curve with a large enough effect; inconclusive means small, poorly fitted or top-dose-only effect; inactive means no such curve, though single readings can be large or run the other way; further: potency means the concentration at half of the fitted maximal effect; on the % scale 0 is the no-effect control and ±100 the full control effect; nearly all actives have a fitted effect of over 50% in size
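Fission yeast strain RE007, carrying one chromosomally integrated HIV-1 vpr copy, was seeded at OD 0.01 in PMG+AL medium with 23 nL pinned compound. After 24 h at 30 °C and 99% humidity, viability was read by BacTiter-Glo luminescence.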
Shiga toxin inh = inhibitors of Shiga toxin in Vero cells. inhibition, % at 38.7 µM. Vero cells, Shiga toxin protein synthesis inhibition reporter. AID 2315. 9.2% of 290,000 active; in the data active means inhibition mostly above about 28%, no sharp cut-off; inactive means mostly below about 43%; further: 0% is about no effect
TbPYK inhibitor = T. brucei pyruvate kinase inhibition | Potency, µM (series often up to 76.8 µM), for the others: at the top dose activity, negative = inhibition, usual class: inhibitors | TbPYK enzyme, Kinase-Glo Plus ATP luminescence, 45 min | Q57TT1 | 0.12% of 410,000 active; further: potency means the concentration at half of the fitted maximal effect; on the % scale 0 is the no-effect control and ±100 the full control effect; nearly all actives have a fitted effect of over 50% in size
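Activity of T. brucei pyruvate kinase was followed by Kinase-Glo Plus luminescence after the enzyme reacted 45 min at room temperature with 130 uM ADP (final) and substrate. Test compounds were added before ADP at multiple concentrations.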
Giardia FBPA inh = inhibitors of Giardia lamblia fructose-1,6-bisphosphate aldolase | purified Giardia FBPA | 0.71% of 290,000 active | Potency, µM (series often up to 59.6 µM), for inactives: at the top dose activity, negative = inhibition, hits mostly inhibitors | A8B2U2 | AID 2451; further: potency means the concentration at half of the fitted maximal effect; on the % scale 0 is the no-effect control and ±100 the full control effect; nearly all actives have a fitted effect of over 55% in size
Target sequence (A8B2U2 whole entry, looked up): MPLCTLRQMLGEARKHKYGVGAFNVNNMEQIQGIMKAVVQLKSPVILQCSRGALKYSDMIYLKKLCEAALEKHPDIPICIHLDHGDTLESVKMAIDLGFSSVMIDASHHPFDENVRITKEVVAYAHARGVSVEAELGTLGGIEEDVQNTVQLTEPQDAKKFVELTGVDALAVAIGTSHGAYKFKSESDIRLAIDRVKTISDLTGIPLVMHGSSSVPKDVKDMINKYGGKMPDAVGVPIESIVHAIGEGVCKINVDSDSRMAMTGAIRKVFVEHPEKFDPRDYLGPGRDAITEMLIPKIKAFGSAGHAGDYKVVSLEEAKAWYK
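Giardia FBPA (40 nM reagent) was preincubated 10 min at RT with compound (up to 57.5 uM final), then substrate plus GAPDH/TPI/NAD/arsenate coupling system with diaphorase/resazurin was added; resorufin fluorescence (525/598 nm) was read after 20 min.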
Numbers without * were called inactive; [ ] = dose if it differs, or a comment. Unless noted, the call rests on the fitted dose curve; in most records, active means well fitted curve in the direction sought with a large enough effect; inconclusive means small, poorly fitted or top-dose-only effect, or another doubt; inactive means no such curve, though single readings can be large; an effect the other way counts as inactive or inconclusive.

O=C(NCc1cccs1)c1cc(-c2ccccc2)on1 was read as LmPK inhibitor -9%, Cycloheximide cs 30*, RE007 growth inh 4%, Shiga toxin inh 118*, TbPYK inhibitor 3% and Giardia FBPA inh 3%.
`CN1C(=O)C2(Nc3ccccc3-c3nc4ccccc4n32)c2ccccc21` (stereo not given) gave LmPK inhibitor -2%, Cycloheximide cs 7, RE007 growth inh 0%, Shiga toxin inh 6, TbPYK inhibitor 4% and Giardia FBPA inh 8%.
O=C(Cc1ccccc1)Nc1nccs1 was read as LmPK inhibitor -2%, Cycloheximide cs -1, RE007 growth inh 19%, Shiga toxin inh 5, TbPYK inhibitor -10% and Giardia FBPA inh 4%.
Screening CCOc1ccc(S(=O)(=O)Oc2ccc3ccccc3c2)cc1 returned LmPK inhibitor -2%, Cycloheximide cs 29*, RE007 growth inh 7%, Shiga toxin inh 43*, TbPYK inhibitor 1% and Giardia FBPA inh -1%.
`O=C(Cn1cnc2ccccc21)c1ccc(Br)cc1` gave LmPK inhibitor -2%, Cycloheximide cs 22*, RE007 growth inh -15%, Shiga toxin inh 24, TbPYK inhibitor 0% and Giardia FBPA inh -2%.
`Cc1c(NC(=O)c2ccc(-c3ccccc3)cc2)cccc1C(=O)O` gave LmPK inhibitor 0%, Cycloheximide cs 35*, RE007 growth inh 19%, Shiga toxin inh 66*, TbPYK inhibitor -1% and Giardia FBPA inh 11%.
`COc1ccc(NC(=O)COCc2cc(-c3ccc4c(c3)OCO4)on2)cc1` gave TbPYK inhibitor 2%.
`O=C(N[C@H]1CC1c1ccccc1)c1ccc([N+](=O)[O-])cc1` (stereo not given in full) gave LmPK inhibitor -10%, Cycloheximide cs 46*, RE007 growth inh 16%, Shiga toxin inh 112*, TbPYK inhibitor -1% and Giardia FBPA inh -2%.
For COc1ccccc1CCNC(=O)c1nc(-c2cccs2)no1 the results were LmPK inhibitor 3%, Cycloheximide cs 29*, RE007 growth inh -26%, Shiga toxin inh 67*, TbPYK inhibitor -3% and Giardia FBPA inh -20%.
Screening CN(CC(=O)Nc1ccc(Cl)c(C(F)(F)F)c1)C(=O)/C=C/c1cccs1 returned RE007 growth inh 6% and TbPYK inhibitor 0%.
For COc1cccc(Oc2nnnn2-c2ccccc2)c1 the results were LmPK inhibitor 1%, Cycloheximide cs 33*, RE007 growth inh -17%[3.69 µM], Shiga toxin inh 146 and Giardia FBPA inh -1%.
For C=CCN1C[C@H](C)N([C@H](c2ccc(C(=O)N(CC)CC)cc2)c2cccc(O)c2)C[C@H]1C the results were Giardia FBPA inh 1%.
Screening O=S(=O)(NC1CCCC1)c1cccc(-c2nnc(-c3ccccc3)o2)c1 returned LmPK inhibitor 7%, Cycloheximide cs 30*, RE007 growth inh 14%, Shiga toxin inh 7, TbPYK inhibitor -7% and Giardia FBPA inh 0%.
Cn1c(=O)oc2cc(S(=O)(=O)N3CCCC(C(=O)NCCc4ccc(Cl)cc4)C3)ccc21 (stereo not given) was read as TbPYK inhibitor 1%.
Cc1cccc(NC(=S)NC(=O)c2cccs2)n1 was read as LmPK inhibitor -4%, Cycloheximide cs 24*, RE007 growth inh 14%, Shiga toxin inh 115*, TbPYK inhibitor -4% and Giardia FBPA inh -28%.
Screening CNS(=O)(=O)c1cccc(C(=O)OCC(=O)c2ccc3c(c2)OCCO3)c1 returned RE007 growth inh -19% and TbPYK inhibitor 3%.
For O=C(C[n+]1ccc(C(=O)NCc2ccccc2)cc1)c1ccc(OC(F)F)cc1 the results were LmPK inhibitor 3%, Cycloheximide cs -3, RE007 growth inh 6%, Shiga toxin inh -4, TbPYK inhibitor 4% and Giardia FBPA inh 9%.
Cc1cccc(CNC(=O)Cn2nc(C)c3nn(-c4ccc(Cl)cc4)c(C)c3c2=O)c1 was read as TbPYK inhibitor 2%.
Screening Cc1cc(C)c2oc(C(=O)Nc3nc4ccc(Cl)cc4s3)cc(=O)c2c1 returned TbPYK inhibitor 1%.
Screening Cc1cc(O)c(C(C)C)cc1Cl returned Cycloheximide cs -7, Shiga toxin inh -12, TbPYK inhibitor 0% and Giardia FBPA inh -6%.
Cc1ccc(-c2ccc(C(=O)NCc3ccccc3)o2)c2ccccc12 was read as LmPK inhibitor 0%, Cycloheximide cs -2, RE007 growth inh -11%, Shiga toxin inh -11, TbPYK inhibitor -2% and Giardia FBPA inh -14%.
Screening CCCOc1ccc(/C=N/NC(=O)c2ccc(Cn3cc([N+](=O)[O-])cn3)o2)cc1 returned LmPK inhibitor -6%, Cycloheximide cs -3, RE007 growth inh -1%, Shiga toxin inh 25, TbPYK inhibitor -10% and Giardia FBPA inh -1%.
Screening O=C(Nc1cccc(Cl)c1)C1CCN(c2nc3ccccc3nc2C(F)(F)F)CC1 returned TbPYK inhibitor -4%.
CCc1ccc(NC(=O)COc2coc(CN3CCN(c4ccccc4)CC3)cc2=O)cc1 was read as RE007 growth inh -24% and TbPYK inhibitor -1%.
Screening O=C(NC1=C(Nc2ccc(Cl)cc2)C(=O)c2ccccc2C1=O)c1ccccc1 returned LmPK inhibitor inconclusive, Cycloheximide cs 24*, RE007 growth inh inconclusive, Shiga toxin inh 38, TbPYK inhibitor inconclusive and Giardia FBPA inh inconclusive.
For CCOC(=O)N1C(C)CN(/[N+]([O-])=N/Oc2ccc([N+](=O)[O-])cc2[N+](=O)[O-])CC1C (stereo not given) the results were Cycloheximide cs 7, Shiga toxin inh 32 and Giardia FBPA inh 10%.
`Nc1ccc(N=Nc2ccccc2O)c(N)c1` gave RE007 growth inh -10% and TbPYK inhibitor -22%.
CCN(CCn1cccn1)C(=O)CCc1nnc(CCCc2ccccc2)o1 was read as LmPK inhibitor -9%, Cycloheximide cs 36*, RE007 growth inh -10%, Shiga toxin inh 99*, TbPYK inhibitor -2% and Giardia FBPA inh 1%.
For CN(C)CCNc1ncnc2c1cnn2-c1ccc(Cl)cc1 the results were LmPK inhibitor 14%, Cycloheximide cs 30*, RE007 growth inh -14%, Shiga toxin inh 56, TbPYK inhibitor 0% and Giardia FBPA inh 2%.
Cc1nc(NC2CCCCC2)c2nc(-c3ccccc3)n(CCN3CCCC3)c2n1 was read as Giardia FBPA inh 5%.
For COC(=O)c1ccc(OCc2cc(=O)n3ccsc3n2)cc1 the results were LmPK inhibitor -23%, Cycloheximide cs 49*, RE007 growth inh 33%, Shiga toxin inh 142*, TbPYK inhibitor 1% and Giardia FBPA inh -12%.
Screening O=C(NN=C1CCCC1)c1ccccc1O returned LmPK inhibitor -2%, Cycloheximide cs 18*, RE007 growth inh -8%, Shiga toxin inh 58*, TbPYK inhibitor 6% and Giardia FBPA inh -6%.
Screening Cc1cccc2nc(CSc3nc4[nH]ncc4c(=O)n3-c3ccccc3Cl)cc(=O)n12 returned LmPK inhibitor 0%, Cycloheximide cs 14*, RE007 growth inh 1%, Shiga toxin inh 47, TbPYK inhibitor 3% and Giardia FBPA inh -11%.

Screening data as filed in PubChem BioAssay.
